Assay results: PubChem BioAssay AID1852 (Sanford-Burnham Center for Chemical Genomics, 2009)
The whole screen tested about 2,500 compounds, of which about 1,100 (44%) were called active. The set was probably picked from earlier hits. This is one part of the list. Unmarked numbers belong to inactive results.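 The calls were made as follows: active = inhibition above 50% at 4 µM in the single-point screen; inactive = inhibition of 50% or less.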

Assay: blockers of TNF-a NF-kB luciferase induction – cell-based, HEK293T NF-kB-Luc, luminescence, selectivity assay for NOD1/NOD2 signaling inhibitor project, primary screen (AID 1852)
Details: TNF-a induced, 14 h, at 4 µM, active compounds read high
For O=C(Nc1c(Cl)ccc2nsnc12)c1ccc([N+](=O)[O-])o1, the inhibition was 16%. In the case of Cc1cc(NC(c2cccnc2)c2ccc3cccnc3c2O)no1 (stereo unspecified), the inhibition was 99.8% (active). With COc1ccc(C(C(=O)NC2CCCCC2)N(C(=O)CCl)c2cccc(Cl)c2)cc1 (stereo unspecified) the inhibition was 60.8% (active). For O=C(CSc1n[nH]c(-c2ccccn2)n1)Nc1ccc(Cl)cc1, the inhibition was 80.1% (active). CC(C)c1ccc(-c2nc3ccccc3s2)cc1 gave an inhibition of 14.5%. COc1ccc(N2CCN(c3cc(=O)n(Cc4ccc(F)cc4)c(=O)[nH]3)CC2)cc1 showed an inhibition of 6.1%. With COc1ccc(C)cc1NC(=O)CSc1ccc(-c2sc(C)nc2C)nn1 the inhibition was 21.8%. In the case of O=C(NNC(=O)c1ccccc1OCc1ccccc1)c1ccccc1O, the inhibition was 77.9% (active). Molecule Cc1nc2c(-c3ccc(F)cc3)cnn2c(N)c1-c1ccccc1 has an inhibition of -226%. C/C(=N/NC(=S)Nc1cccc(C)c1)c1cccc([N+](=O)[O-])c1 showed an inhibition of 6.4%. In the case of O=C(NCCc1ccccc1)c1ccc2c(c1)OCCO2, the inhibition was 48.5%. Molecule Cc1c(/C=N/NC(=O)c2ccccc2O)c2ccccn2c1C(=O)c1ccc(F)cc1 has an inhibition of 21.3%. In the case of CCN1/C(=C\c2ccc3ccccc3[n+]2CC)Sc2cc(C)ccc21, the inhibition was 55.6% (active). With O=c1c2ccccc2nc(/C=C/c2cc(Br)ccc2O)n1CCCO the inhibition was 59% (active). For COc1ccc(CC(=O)Nc2cccc(-c3nnc(-c4ccc(C)cc4)o3)c2)cc1OC, the inhibition was 77.2% (active). With Cc1ccccc1Oc1cc(-n2ncc(Cl)c(Cl)c2=O)ncn1 the inhibition was 103% (active). For COc1cc(/C=C/c2ccc3cccc(O)c3n2)ccc1O, the inhibition was 105% (active). With O=C(/C=C/c1ccco1)NCC1COc2ccccc2O1 (stereo unspecified) the inhibition was -14.9%. With CC(C)Cn1c(N)c(C(=O)CSc2ccc3c(c2)OCCO3)c(=O)n(C)c1=O the inhibition was 82.1% (active). For COc1ccc2sc3c(=O)[nH]c4ccccc4c3c2c1, the inhibition was 54.1% (active). For Cc1ccc(CSC(Nc2ccc(F)cc2)=C(C#N)C#N)cc1, the inhibition was 74.6% (active). Work on COC(=O)c1sccc1NC(=O)CSc1ccccc1NS(=O)(=O)c1ccc(Br)cc1 yielded an inhibition of 26.3%. C/C(Cl)=C/Cn1c(SC(C)C)nc2c1c(=O)[nH]c(=O)n2C showed an inhibition of -13.9%. In the case of O=C1N/C(=N\N=C\c2ccccn2)SC1Cc1cccc(SC(F)F)c1 (stereo unspecified), the inhibition was 109% (active). With Cc1ccc(-n2nc3c(=O)n(C(C)C(=O)NCCCc4ccccc4)nc(C)c3c2C)cc1 (stereo unspecified) the inhibition was 53.9% (active). In the case of CC(=O)N1CCCc2cc(S(=O)(=O)N3CCCC(C(=O)N4CCN(c5cc(C)ccc5C)CC4)C3)ccc21 (stereo unspecified), the inhibition was 45.4%. Work on COC(=O)c1ccc(CSc2nc3ccccc3c(=O)n2Cc2ccco2)o1 yielded an inhibition of 6.3%. In the case of Oc1ccc(CCNc2ncnc3ccc(Cl)cc23)cc1, the inhibition was 86.6% (active). In the case of Cc1nn(C(C)(C)C)c(C)c1/C=N/OC(=O)Nc1ccc(Cl)cc1, the inhibition was 71.3% (active). For Cc1cc(-c2ccc(C)c(S(=O)(=O)N3CCN(c4ccc(F)cc4)CC3)c2)on1, the inhibition was 41%. For Cc1ccc2c(c1)[nH]c1c(N3CCN(Cc4ccccc4)CC3)ncnc12, the inhibition was 72.7% (active). In the case of CN(Cc1cccnc1)C(=O)c1cc(COc2ccc3ncccc3c2)on1, the inhibition was 42.9%. In the case of Cc1ccc(-c2csc(=Nc3cccnc3)n2CCCn2ccnc2)cc1C, the inhibition was 94.3% (active). Work on COc1ccc(-c2cn[nH]c2-c2ccc(OCc3ccccc3)cc2O)cc1 yielded an inhibition of 32.2%. Molecule O=C(N/N=C/c1c(O)ccc2ccccc12)c1ccc(Br)o1 has an inhibition of 34.2%. Molecule O=S(=O)(Nc1nc2ccccc2[nH]1)c1ccc(Cl)cc1 has an inhibition of -4.8%. In the case of COc1ccc(NS(=O)(=O)c2ccc(NC(=O)c3ccc(CN4CCOCC4)cc3)cc2)cc1, the inhibition was 37.6%. C/C(CC(=O)Nc1cccnc1)=N\NC(=O)c1ccc([N+](=O)[O-])c(Cl)c1 gave an inhibition of 15.3%. For O=C(/C=C/c1ccc([N+](=O)[O-])cc1)Nc1cccc(C(=O)Nc2ccccc2C(=O)O)c1, the inhibition was 65.5% (active). Work on Cc1ccc(S(=O)(=O)NC(C(=O)N2CCOCCOCCOCC2)C(C)C)cc1 (stereo unspecified) yielded an inhibition of 15.4%. Cc1sc2ncnc(N3CCN(S(=O)(=O)c4ccc(Br)cc4)CC3)c2c1C gave an inhibition of 29.2%. With O=C(NC1CCCCC1)C(c1cccnc1)N(C(=O)CCl)c1ccc(F)cc1 (stereo unspecified) the inhibition was 69.8% (active). COc1cc2c(cc1OC)C(c1ccc(-c3cc(Cl)ccc3Cl)o1)=NCC2 showed an inhibition of 26.5%. For COc1cccc(NS(=O)(=O)c2ccc(Br)s2)c1, the inhibition was -23.8%. Cc1cccc2cc3c(N)c(C(=O)Nc4ccc(N5CCOCC5)cc4)sc3nc12 showed an inhibition of 36.4%. In the case of Cc1ccc(S(=O)(=O)/N=C2/C=C(Sc3ncn[nH]3)C(=O)c3ccccc32)c(C)c1, the inhibition was 100% (active). In the case of COc1cc(Nc2nc3ccccc3nc2NS(=O)(=O)c2ccc([N+](=O)[O-])cc2)cc(OC)c1OC, the inhibition was 84.6% (active). COc1ccc(C(=O)NC(=S)N(C)C2CCCCC2)cc1Br gave an inhibition of -14.8%. With COc1ccc(NC(=O)/C(Cl)=C(/Cl)S(=O)(=O)Cc2ccc(C)cc2)cn1 the inhibition was 108% (active). Molecule Cc1nc(Nc2cnc(/C=C/c3cc(C(=O)Nc4cccc(C(F)(F)F)c4)ccc3C)cn2)cc(N2CCNCC2)n1 has an inhibition of -21.5%. For CCc1cc2c3c(c1)C(C)CC(C)(C)N3C(=O)/C2=C1\SC(=O)NC1=O (stereo unspecified), the inhibition was 6.9%. In the case of CC(=O)Nc1ccc(N/C=C/C(=O)c2ccc(C)cc2)cc1, the inhibition was -16.4%. With O=C1C(Cl)=C(Nc2ccc(O)cc2)C(=O)c2ccccc21 the inhibition was 30.4%. For CC(=O)c1ccc(NC(=O)C2CCCN(c3ncnc4c3nc3n4CCCCC3)C2)cc1 (stereo unspecified), the inhibition was 22.3%. For CCNS(=O)(=O)c1ccc(NC(=O)Cn2cc([N+](=O)[O-])cn2)cc1, the inhibition was 25%. In the case of CCCCCCCCn1ccc(=N)cc1, the inhibition was 62.3% (active). CC(C)COc1ccc(C(=O)Nc2sc3c(c2C(=O)O)CC(C)(C)OC3)cc1 showed an inhibition of 35.4%. In the case of COC(=O)N1C(=O)[C@@](Cc2ccccc2)(c2ccccc2)N1C(=O)OC, the inhibition was 59.8% (active). With CC[C@H]1CN2CCc3cc(OC)c(OC)cc3[C@@H]2C[C@@H]1C[C@H]1NCCc2cc(OC)c(OC)cc21 the inhibition was 102% (active). For O=C(N/N=C/c1ccccn1)c1sc2ccccc2c1Cl, the inhibition was 85.8% (active). In the case of Cc1ccccc1/C=C1\Sc2ccc(C(=O)N3CCN(c4ccccn4)CC3)cc2N(C)C1=O, the inhibition was 22.2%. For COc1cc(NS(=O)(=O)c2ccc3ccccc3c2)c2ncccc2c1, the inhibition was 55.6% (active). With CC(=C/c1ccccc1)/C=N/n1c(-c2ccncc2)n[nH]c1=S the inhibition was 94.4% (active). With Cc1ccc(-c2nn(CCC(=O)O)cc2/C=C\C(=O)c2ccc(Br)cc2)cc1 the inhibition was 94.7% (active). C[C@@H](C(=O)NCc1ccccn1)[C@H]1C[C@]1(C)[C@H](NC(=O)OCc1ccccc1)c1ccccc1 showed an inhibition of -9%. In the case of COc1ccc(CC(=O)N(Cc2ccccc2)c2ccccc2)cc1S(=O)(=O)N1CCOCC1, the inhibition was 13.5%. With O=S(=O)(c1ccc(N=C2NN=C(c3cc(F)ccc3F)CS2)cc1)N1CCOCC1 the inhibition was 77.4% (active). With COc1ccc(NC(=S)N2CCN(C/C=C/c3ccccc3)CC2)c(OC)c1 the inhibition was 57.8% (active). In the case of COc1ccc2nc(Nc3nc4ccc(NC(C)=O)cc4s3)sc2c1, the inhibition was -14.1%. In the case of COc1ccc(OC)c(/C=C2\S/C(=N/NC(=O)c3ccc4ccccc4c3)NC2=O)c1, the inhibition was -2.1%. With O=C(Nc1ccc(-c2nc3ncccc3o2)cc1)c1ccc([N+](=O)[O-])o1 the inhibition was 27.5%. For O=C1CCC2S/C(=C/Nc3ccc(C(F)(F)F)cc3)C(=O)N12 (stereo unspecified), the inhibition was 95.8% (active). For CNC(=O)c1nnsc1S(=O)(=O)c1ccc(Cl)cc1, the inhibition was 91.4% (active). With CN(C)/C=C/c1c([N+](=O)[O-])c2ccc(O)cc2n1-c1ccccc1 the inhibition was 83.5% (active). CCSCCc1nnc(NC(=O)Nc2cccc(C(F)(F)F)c2)s1 showed an inhibition of 7.5%. In the case of Nc1ccc(C(=O)OCC(=O)N2CCc3ccccc3C2)cc1[N+](=O)[O-], the inhibition was 31.9%. Molecule CC(=O)N1CC(C)Sc2ccc(S(=O)(=O)NCCc3ccc(C)cc3)cc21 (stereo unspecified) has an inhibition of 44.7%. With Cc1ccc2cccc(NS(=O)(=O)c3ccccc3)c2n1 the inhibition was 62.8% (active). Molecule C[C@@H](C(=O)Nc1ccc2ccccc2c1)[C@@H]1C[C@@]1(C)[C@@H](NC(=O)c1cccnc1)c1ccccc1 has an inhibition of 11%. For N#C/C(=C(/O)COC(=O)CSc1ccc2ccccc2c1)c1nc2ccccc2[nH]1, the inhibition was 90.4% (active). In the case of COc1ccc(NC(=O)CN2CCc3ccccc3C2)c([N+](=O)[O-])c1, the inhibition was -10.5%. CCn1cc(CN2CCCC(C(=O)c3ccc(-c4ccccc4)cc3)C2)cn1 (stereo unspecified) gave an inhibition of 5.2%. Molecule COc1ccc(COC(=O)NC2CCN(S(=O)(=O)c3ccc(OC)cc3)CC2)cc1 has an inhibition of 20.6%. Cn1cc(S(=O)(=O)N2CCc3ccccc32)cc1C(=O)NC(C)(C)C gave an inhibition of 38.6%. With Cc1ccc(N(Cc2cc(=O)[nH]c3ccccc23)C(=O)CCl)c(C)c1 the inhibition was 100% (active). With COc1ccc(Cc2[nH]n3c(=O)c(Cl)c(C)nc3c2-c2ccccc2)cc1 the inhibition was 106% (active).
